Laboratory results reported in PubChem BioAssay AID1159580 (chemical genetic matrix, 2015).
In all, about 5,500 compounds went through this assay and about 2,000 (36%) were called active. About 18% were inconclusive and are not listed. Cut-off read from the data, not from the text of the source: active = normalized growth mostly below about 0.91 (no sharp cut-off); inconclusive = no clear call, values can overlap the other calls; inactive = mostly above about 0.92. The list shows a part of the results.

Assay: chemical genetic growth profiling, strain panel (AID 1159580);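 note: tested at 20 µM; growth read once vehicle control cultures reached saturation at 30 °C; 1 = growth at the plate median or of vehicle wells; lower values mean less growth of the strain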
Conditions: growth OD

Measured: normalized growth

COC(=O)Nc1nc2ccc(C(=O)c3ccccc3)cc2[nH]1
inactive: S. cerevisiae deletion strains, locus YJR075W, strain HOC1, hits give low values 0.924 | S. cerevisiae deletion strains, locus YKL009W, strain mrt4, hits give low values 1.05 | S. cerevisiae deletion strains, locus YKL085W, strain MDH1 (second series), hits give low values 1.05 | S. cerevisiae deletion strains, locus YKL085W, strain MDH1, hits give low values 1.05 | S. cerevisiae deletion strains, locus YKL190W, strain CNB1, hits give low values 1.01 | S. cerevisiae deletion strains, locus YKR001C, strain vps1, hits give low values 0.956 | S. cerevisiae deletion strains, locus YKR026C, strain gcn3, hits give low values 0.956 | S. cerevisiae deletion strains, locus YKR091W, strain srl3, hits give low values 1 | S. cerevisiae deletion strains, locus YLL001W, strain dnm1, hits give low values 0.933 | S. cerevisiae deletion strains, locus YLL026W, hits give low values 0.973 | S. cerevisiae deletion strains, locus YLL041C, strain sdh2, hits give low values 0.984 | S. cerevisiae deletion strains, locus YLR027C, strain aat2, hits give low values 0.94 | S. cerevisiae deletion strains, locus YLR039C, strain RIC1, hits give low values 0.938 | S. cerevisiae deletion strains, locus YLR058C, strain SHM2, hits give low values 1.02 | S. cerevisiae deletion strains, locus YLR102C, strain apc9, hits give low values 1 | S. cerevisiae deletion strains, locus YLR113W, strain HOG1, hits give low values 0.946 | S. cerevisiae deletion strains, locus YLR221C, strain rsa3, hits give low values 0.939 | S. cerevisiae deletion strains, locus YLR258W, strain gsy2, hits give low values 0.949 | S. cerevisiae deletion strains, locus YLR262C, strain YPT6, hits give low values 0.98 | S. cerevisiae deletion strains, locus YLR268W, strain sec22, hits give low values 0.98 | S. cerevisiae deletion strains, locus YLR330W, strain CHS5, hits give low values 1 | S. cerevisiae deletion strains, locus YLR342W, strain FKS1 (second series), hits give low values 0.852 | S. cerevisiae deletion strains, locus YLR357W, strain rsc2, hits give low values 0.925 | S. cerevisiae deletion strains, locus YLR370C, strain arc18, hits give low values 0.946 | S. cerevisiae deletion strains, locus YLR371W, strain rom2, hits give low values 1.01 | S. cerevisiae deletion strains, locus YLR384C, strain iki3, hits give low values 1 | S. cerevisiae deletion strains, locus YLR418C, strain cdc73, hits give low values 0.932 | S. cerevisiae deletion strains, locus YML016C, strain PPZ1, hits give low values 1.01 | S. cerevisiae deletion strains, locus YML032C, strain rad52, hits give low values 0.957 | S. cerevisiae deletion strains, locus YML120C, strain ndi1, hits give low values 0.96 | S. cerevisiae deletion strains, locus YMR058W, strain fet3, hits give low values 0.968 | S. cerevisiae deletion strains, locus YMR078C, strain ctf18, hits give low values 0.986 | S. cerevisiae deletion strains, locus YMR125W, strain sto1, hits give low values 1.03 | S. cerevisiae deletion strains, locus YMR129W, hits give low values 0.987 | S. cerevisiae deletion strains, locus YMR223W, strain ubp8, hits give low values 0.965 | S. cerevisiae deletion strains, locus YMR231W, strain pep5, hits give low values 0.955 | S. cerevisiae deletion strains, locus YMR263W, strain SAP30, hits give low values 0.999 | S. cerevisiae deletion strains, locus YNL067W, strain RPL9B, hits give low values 0.978 | S. cerevisiae deletion strains, locus YNL071W, strain lat1, hits give low values 0.925 | S. cerevisiae deletion strains, locus YNL128W, strain TEP1, hits give low values 1.01 | S. cerevisiae deletion strains, locus YNL209W, strain ssb2, hits give low values 0.971 | S. cerevisiae deletion strains, locus YNL248C, strain rpa49, hits give low values 0.977 | S. cerevisiae deletion strains, locus YNL250W, strain rad50, hits give low values 0.994 | S. cerevisiae deletion strains, locus YNL271C, strain bni1, hits give low values 1.01 | S. cerevisiae deletion strains, locus YNL298W, strain CLA4, hits give low values 1 | S. cerevisiae deletion strains, locus YNL322C, strain KRE1, hits give low values 0.997 | S. cerevisiae deletion strains, locus YNR049C, strain mso1, hits give low values 0.981 | S. cerevisiae deletion strains, locus YOL006C, strain TOP1, hits give low values 0.968 | S. cerevisiae deletion strains, locus YOL012C, strain htz1 0.338 | S. cerevisiae deletion strains, locus YOL147C, strain pex11, hits give low values 0.988 | S. cerevisiae deletion strains, locus YOR001W, strain rrp6, hits give low values 0.925 | S. cerevisiae deletion strains, locus YOR061W, strain CKA2, hits give low values 1 | S. cerevisiae deletion strains, locus YOR069W, strain VPS5, hits give low values 0.993 | S. cerevisiae deletion strains, locus YOR070C, strain gyp1, hits give low values 0.949 | S. cerevisiae deletion strains, locus YOR080W, strain dia2, hits give low values 0.979 | S. cerevisiae deletion strains, locus YOR083W, strain WHI5, hits give low values 0.896 | S. cerevisiae deletion strains, locus YOR136W, strain idh2, hits give low values 1.01 | S. cerevisiae deletion strains, locus YOR144C, strain elg1, hits give low values 1 | S. cerevisiae deletion strains, locus YOR231W, strain MKK1, hits give low values 0.931 | S. cerevisiae deletion strains, locus YOR265W, strain rbl2, hits give low values 0.98 | S. cerevisiae deletion strains, locus YOR270C, strain vph1, hits give low values 1.07 | S. cerevisiae deletion strains, locus YOR290C, strain snf2, hits give low values 0.959 | S. cerevisiae deletion strains, locus YOR316C, strain cot1, hits give low values 1 | S. cerevisiae deletion strains, locus YPL055C, strain LGE1, hits give low values 0.865 | S. cerevisiae deletion strains, locus YPL078C, strain atp4, hits give low values 0.931 | S. cerevisiae deletion strains, locus YPL106C, strain sse1, hits give low values 1.12 | S. cerevisiae deletion strains, locus YPL240C, strain hsp82, hits give low values 0.992 | S. cerevisiae deletion strains, locus YPL256C, strain CLN2, hits give low values 0.914 | S. cerevisiae deletion strains, locus YPR119W, strain clb2, hits give low values 0.998 | S. cerevisiae deletion strains, locus YPR141C, strain kar3, hits give low values 1.03 | S. cerevisiae deletion strains, locus YPR167C, strain met16, hits give low values 1 | S. cerevisiae deletion strains, strain wtn01, hits give low values 0.983 | S. cerevisiae strains, strain wild type, hits give low values 0.99
active: S. cerevisiae deletion strains, locus YKL160W, strain elf1, hits give low values 0.894 | S. cerevisiae deletion strains, locus YLR262C, strain YPT6 (second series), hits give low values 0.782 | S. cerevisiae deletion strains, locus YLR320W, strain mms22, hits give low values 0.849 | S. cerevisiae deletion strains, locus YLR342W, strain FKS1, hits give low values 0.908 | S. cerevisiae deletion strains, locus YML124C, strain tub3, hits give low values 0.207 | S. cerevisiae deletion strains, locus YMR205C, strain PFK2, hits give low values 0.806 | S. cerevisiae deletion strains, locus YMR307W, strain GAS1, hits give low values 0.463 | S. cerevisiae deletion strains, locus YNL153C, strain GIM3, hits give low values 0.0819 | S. cerevisiae deletion strains, locus YNL183C, strain NPR1, hits give low values 0.827 | S. cerevisiae deletion strains, locus YNL233W, strain BNI4, hits give low values 0.814 | S. cerevisiae deletion strains, locus YNL307C, strain MCK1, hits give low values 0.742 | S. cerevisiae deletion strains, locus YNL322C, strain KRE1 (second series), hits give low values 0.901 | S. cerevisiae deletion strains, locus YNR052C, strain pop2, hits give low values 0.91 | S. cerevisiae deletion strains, locus YOR106W, strain vam3, hits give low values 0.855 | S. cerevisiae deletion strains, locus YOR184W, strain ser1, hits give low values 0.717 | S. cerevisiae deletion strains, locus YPL051W, strain arl3, hits give low values 0.869 | S. cerevisiae deletion strains, locus YPL241C, strain CIN2, hits give low values 0.0733 | S. cerevisiae deletion strains, locus YPR163C, strain tif3, hits give low values 0.799
